The supplement of paper PMC8728848
The sample as a whole holds a higher share of the strongest signals than the screen did.

What was measured:
Assay in all cases: glycan array binding signal (z-score within array); higher = stronger binding
Gal(a1-2)Gal = conditions: glycan notation: IUPAC condensed, linker removed; mutation: F355A
How it was run: (§1)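 Glycan array data came from 3228 arrays in the Consortium for Functional Glycomics database, and only arrays with an available protein sequence were kept. Glycan names were put into IUPAC-condensed notation, and columns mapping to the same glycan were averaged. The binding signal is a within-array Z-score, averaged across arrays of one protein sequence run at different concentrations or buffers and across linkers. A negative Z-score can be read as non-binding.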

Gal(a1-3)Gal(b1-4)Glc = conditions: glycan notation: IUPAC condensed, linker removed; mutation: F355A
How it was run: as §1

Gal(a1-3)GalNAc = conditions: glycan notation: IUPAC condensed, linker removed; mutation: F355A
How it was run: as §1

[1] = target: Gal(b1-4)GlcNAc(b1-2)Man(a1-3)[Gal(b1-4)GlcNAc(b1-2)Man(a1-6)]Man(b1-4)GlcNAc(b1-4)GlcNAc; conditions: glycan notation: IUPAC condensed, linker removed; mutation: F355A
How it was run: as §1

[2] = target: GalNAc(b1-3)Gal(a1-4)Gal(b1-4)GlcNAc; conditions: glycan notation: IUPAC condensed, linker removed; mutation: F355A
How it was run: as §1

[3] = target: GlcNAc(a1-6)Gal(b1-4)GlcNAc; conditions: glycan notation: IUPAC condensed, linker removed; mutation: F355A
How it was run: as §1

[4] = target: GlcNAc(b1-4)Gal(b1-4)GlcNAc; conditions: glycan notation: IUPAC condensed, linker removed; mutation: F355A
How it was run: as §1

[5] = target: GlcNAc(b1-4)GlcNAc(b1-4)GlcNAc; conditions: glycan notation: IUPAC condensed, linker removed; mutation: F355A
How it was run: as §1

[6] = target: GlcNAc(b1-4)GlcNAc(b1-4)GlcNAc(b1-4)GlcNAc(b1-4)GlcNAc; conditions: glycan notation: IUPAC condensed, linker removed; mutation: F355A
How it was run: as §1

Kdn(a2-3)Gal(b1-4)GlcNAc = conditions: glycan notation: IUPAC condensed, linker removed; mutation: F355A
How it was run: as §1

[7] = target: Man(a1-2)Man(a1-2)Man(a1-6)[Man(a1-3)]Man; conditions: glycan notation: IUPAC condensed, linker removed; mutation: F355A
How it was run: as §1

[8] = target: Man(a1-2)Man(a1-3)[Man(a1-2)Man(a1-6)]Man; conditions: glycan notation: IUPAC condensed, linker removed
How it was run: as §1

[9] = target: Man(a1-2)Man(a1-3)[Man(a1-2)Man(a1-6)]Man(a1-6)[Man(a1-2)Man(a1-2)Man(a1-3)]Man; conditions: glycan notation: IUPAC condensed, linker removed; mutation: F355A
How it was run: as §1

[10] = target: Man(a1-2)Man(a1-6)[Man(a1-3)]Man(a1-6)[Man(a1-2)Man(a1-2)Man(a1-3)]Man(b1-4)GlcNAc(b1-4)GlcNAc; conditions: glycan notation: IUPAC condensed, linker removed; mutation: F355A
How it was run: as §1

[11] = target: Man(a1-3)[Man(a1-6)]Man(a1-6)[Man(a1-2)Man(a1-3)]Man(b1-4)GlcNAc(b1-4)GlcNAc; conditions: glycan notation: IUPAC condensed, linker removed; mutation: F355A
How it was run: as §1

[12] = target: Man(a1-3)[Man(a1-6)]Man(a1-6)[Man(a1-3)]Man; conditions: glycan notation: IUPAC condensed, linker removed; mutation: F355A
How it was run: as §1

[13] = target: Man(a1-3)[Man(a1-6)]Man(a1-6)[Man(a1-3)]Man(b1-4)GlcNAc(b1-4)GlcNAc; conditions: glycan notation: IUPAC condensed, linker removed; mutation: F355A
How it was run: as §1

[14] = target: Neu5Ac(a2-6)Gal(b1-4)GlcNAc(b1-2)Man(a1-6)[Gal(b1-4)GlcNAc(b1-2)Man(a1-3)]Man(b1-4)GlcNAc(b1-4)GlcNAc; conditions: glycan notation: IUPAC condensed, linker removed; mutation: F355A
How it was run: as §1

[15] = target: Neu5Gc(a2-3)Gal(b1-4)[Fuc(a1-3)]GlcNAc; conditions: glycan notation: IUPAC condensed, linker removed; mutation: F355A
How it was run: as §1

[16] = target: Gal(b1-3)[GlcNAc(b1-6)]GalNAc; conditions: glycan notation: IUPAC condensed, linker removed
How it was run: as §1

[17] = target: Gal(b1-4)GlcNAc(b1-3)Gal(b1-4)GlcNAc(b1-3)Gal(b1-4)GlcNAc; conditions: glycan notation: IUPAC condensed, linker removed
How it was run: as §1

Gal3S(b1-4)Glc = conditions: glycan notation: IUPAC condensed, linker removed
How it was run: as §1

Gal6S(b1-4)Glc = conditions: glycan notation: IUPAC condensed, linker removed
How it was run: as §1

Glc(a1-4)Glc = conditions: glycan notation: IUPAC condensed, linker removed
How it was run: as §1

Glc(b1-6)Glc = conditions: glycan notation: IUPAC condensed, linker removed
How it was run: as §1

[18] = target: GlcNAc(b1-2)Gal(b1-3)GalNAc; conditions: glycan notation: IUPAC condensed, linker removed
How it was run: as §1

Man(a1-2)Man(a1-3)Man = conditions: glycan notation: IUPAC condensed, linker removed
How it was run: as §1

[19] = target: Neu5Ac(a2-3)Gal(b1-3)[Neu5Ac(a2-3)Gal(b1-4)]GlcNAc; conditions: glycan notation: IUPAC condensed, linker removed
How it was run: as §1

[20] = target: Neu5Ac(a2-3)[GalNAc(b1-4)]Gal(b1-4)GlcNAc; conditions: glycan notation: IUPAC condensed, linker removed
How it was run: as §1

[21] = target: Neu5Ac(a2-3)[Neu5Ac(a2-6)]GalNAc; conditions: glycan notation: IUPAC condensed, linker removed
How it was run: as §1

Binder | glycan array binding signal (z-score) (Gal(a1-2)Gal) | glycan array binding signal (z-score) (Gal(a1-3)Gal(b1-4)Glc) | glycan array binding signal (z-score) (Gal(a1-3)GalNAc) | glycan array binding signal (z-score) [1] | glycan array binding signal (z-score) [2] | glycan array binding signal (z-score) [3] | glycan array binding signal (z-score) [4] | glycan array binding signal (z-score) [5] | glycan array binding signal (z-score) [6] | glycan array binding signal (z-score) (Kdn(a2-3)Gal(b1-4)GlcNAc) | glycan array binding signal (z-score) [7] | glycan array binding signal (z-score) ([8]; mutation: F355A) | glycan array binding signal (z-score) [9] | glycan array binding signal (z-score) [10] | glycan array binding signal (z-score) [11] | glycan array binding signal (z-score) [12] | glycan array binding signal (z-score) [13] | glycan array binding signal (z-score) [14] | glycan array binding signal (z-score) [15] | glycan array binding signal (z-score) [16] | glycan array binding signal (z-score) [17] | glycan array binding signal (z-score) (Gal3S(b1-4)Glc) | glycan array binding signal (z-score) (Gal6S(b1-4)Glc) | glycan array binding signal (z-score) (Glc(a1-4)Glc) | glycan array binding signal (z-score) (Glc(b1-6)Glc) | glycan array binding signal (z-score) [18] | glycan array binding signal (z-score) (Man(a1-2)Man(a1-3)Man) | glycan array binding signal (z-score) [8] | glycan array binding signal (z-score) [19] | glycan array binding signal (z-score) [20] | glycan array binding signal (z-score) [21]
Surfactant Protein D (Human); Neck + Carbohydrate Recognition Domain (NCRD) (Homo sapiens) (protein) MLLFLLSALVLLTQPLGYLEAEMKTYSHRTMPSACTLVMCSSVESGLPGRDRDGREGPRGEKGDPGLPGAAGQAGMPGQAGPVGPKGDNGSVGEPGPKGDTGPSGPPGPPGVPGPAGREGALGKQGNIGPQGKPGPKGEAGPKGEVGAPGMQGSAGARGLAGPKGERGVPGERGVPGNTGAAGSAGAMGPQGSPGARGPPGLKGDKGIPGDKGAKGESGLPDVASLRQQVEALQGQVQHLQAAFSQYKKVELFPNGQSVGEKIFKTAQFVKPFTEAQLLCTQAGGQLASPRSAAENAALQQLVVAKNEAAFLSMTDSKTEGKFTYPTGESLVYSNWAPGEPNDDGGSEDCVEIFTNGKWNDRACGEKRLVVCEA | -0.16 | -0.099 | -0.129 | -0.104 | -0.138 | -0.164 | -0.146 | -0.155 | -0.122 | -0.072 | 2.74 | 4.68 | 15 | 1.59 | 2.15 | 5.56 | 2.12 | -0.15 | -0.145 | – | – | – | – | – | – | – | – | – | – | – | –
Hip/Pap (Homo sapiens), Q06141 (protein) MLPPMALPSVSWMLLSCLMLLSQVQGEEPQRELPSARIRCPKGSKAYGSHCYALFLSPKSWTDADLACQKRPSGNLVSVLSGAEGSFVSSLVKSIGNSYSYVWIGLHDPTQGTEPNGEGWEWSSSDVMNYFAWERNPSTISSPGHCASLSRSTAFLRWKDYNCNVRLPYVCKFTD | – | – | – | – | – | – | – | – | – | – | – | – | – | – | – | – | – | – | – | -0.159 | -0.173 | 0.278 | -0.162 | 0.806 | 0.091 | -0.099 | -0.027 | 0.58 | 0.71 | -0.173 | -0.168
